In PubChem BioAssay (Tox21):
Results filed as inconclusive are left out. The source made the active and inactive calls. Unless noted, the call rests on the fitted dose curve; in most records, active means well fitted curve in the direction sought with a large enough effect in the repeat runs; inconclusive means weak or mixed curves; inactive means flat fitted curve, though single readings scatter.

Columns and labels:
[1] = qHTS assay to test for compound auto fluorescence at 535 nm (green) in HEK293 cells (AID 720680)
[2] = qHTS assay to test for compound auto fluorescence at 460 nm (blue) in HEK293 cell free culture (AID 720681)
Procedure, shortened: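 Test compounds were pinned into cell-free culture medium (DMEM with 10% FBS) and fluorescence was read directly at Ex/Em 405/460 nm. Signals were expressed as fluorescence equivalents of triamterene, with DMSO vehicle as control.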

[3] = qHTS assay to test for compound auto fluorescence at 535 nm (green) in HEK293 cell free culture (AID 720682)
Procedure, shortened: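 Compounds were pin-transferred into cell-free DMEM with 10% FBS, and green fluorescence was read at excitation 485 nm and emission 535 nm. Intensities were expressed as fluorescein-equivalent values.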

[4] = qHTS assay to test for compound auto fluorescence at 590 nm (red) in HEK293 cell free culture (AID 720683)
Procedure, shortened: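 Tox21 10K library compounds were pinned into cell-free DMEM with 10% FBS and fluorescence was read at excitation 540 nm. Activity is expressed as Rose Bengal sodium equivalency.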

[5] = qHTS assay to test for compound auto fluorescence at 590 nm (red) in HepG2 cell free culture (AID 720684)
Procedure, shortened: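 Ex 540 / Em 590 nm read of compound in cell-free MEM (10% FBS). Rose Bengal sodium reference.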

[6] = qHTS assay to test for compound auto fluorescence at 460 nm (blue) in HepG2 cell free culture (AID 720685)
Procedure, shortened: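 Cell-free plates of MEM plus 10% FBS received 23 nL compound or DMSO vehicle; blue-channel (405/460 nm) intensity scored against triamterene as reference fluorophore.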

[7] = qHTS assay to test for compound auto fluorescence at 535 nm (green) in HepG2 cell free culture (AID 720686)
[8] = qHTS assay to test for compound auto fluorescence at 460 nm (blue) in HepG2 cells (AID 720687)
Procedure, shortened: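 Cells (2,000/well in MEM with 10% FBS) attached overnight at 37 C, then were exposed to compound or DMSO for 1 hr at 37 C, 5% CO2. Fluorescence read at Ex/Em 405/460 nm, expressed as triamterene-equivalent signal.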

[9] = target: Glucocorticoid receptor (Homo sapiens) (UniProt P04150); assay: qHTS assay to identify small molecule agonists of the glucocorticoid receptor (GR) signaling pathway (AID 720691; active means well fitted activation curve with a large enough effect in the signal ratio in the repeat runs, not every such curve was filed as active; the % refers to the signal ratio)
Procedure, shortened: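 Compounds in DMSO, alongside positive controls, were added to GR-bla HeLa reporter cells and incubated 18 h at 37 C; GRE-driven beta-lactamase was detected by fluorescence after 2 h with FRET substrate at room temperature.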

[10] = target: Glucocorticoid receptor (Homo sapiens) (UniProt P04150); assay: qHTS assay to identify small molecule antagonists of the glucocorticoid receptor (GR) signaling pathway (AID 720692; active means well fitted inhibition curve with a large enough effect in the signal ratio in the repeat runs, not every such curve was filed as active; the % refers to the signal ratio)
Procedure, shortened: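 In a 1536-well cell format, compounds were added 4 h after seeding GR-bla HeLa cells, together with dexamethasone at 5 nM final; reporter activity was measured by FRET-substrate fluorescence following 18 h at 37 C.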
On the % scale 0 is the no-effect control and ±100 the full control effect.

Sequence of Glucocorticoid receptor (Homo sapiens) (P04150 whole entry, looked up): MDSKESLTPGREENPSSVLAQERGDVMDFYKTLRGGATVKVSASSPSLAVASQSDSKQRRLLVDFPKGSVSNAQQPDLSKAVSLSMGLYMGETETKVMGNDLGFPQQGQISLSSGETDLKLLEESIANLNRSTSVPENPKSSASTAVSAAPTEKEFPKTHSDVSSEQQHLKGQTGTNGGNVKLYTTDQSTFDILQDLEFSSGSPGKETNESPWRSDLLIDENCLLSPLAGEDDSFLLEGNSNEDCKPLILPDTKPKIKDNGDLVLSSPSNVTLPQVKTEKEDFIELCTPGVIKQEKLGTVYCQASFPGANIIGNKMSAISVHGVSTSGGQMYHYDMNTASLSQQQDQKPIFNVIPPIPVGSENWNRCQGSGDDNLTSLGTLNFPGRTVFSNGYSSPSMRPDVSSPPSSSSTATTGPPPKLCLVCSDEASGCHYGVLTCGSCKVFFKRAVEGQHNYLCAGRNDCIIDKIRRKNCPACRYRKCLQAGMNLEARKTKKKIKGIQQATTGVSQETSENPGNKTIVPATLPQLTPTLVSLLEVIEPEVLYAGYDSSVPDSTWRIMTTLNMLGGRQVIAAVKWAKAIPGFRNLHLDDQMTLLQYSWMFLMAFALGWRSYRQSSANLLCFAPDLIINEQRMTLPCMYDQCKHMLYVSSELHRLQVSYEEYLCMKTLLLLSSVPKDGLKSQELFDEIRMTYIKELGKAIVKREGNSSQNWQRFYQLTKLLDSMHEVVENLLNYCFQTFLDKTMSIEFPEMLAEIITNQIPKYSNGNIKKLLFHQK

CN(C)CCN(C)CCN(C)C
inactive: outcome [1] | outcome [2] | outcome [3] | outcome [4] | outcome [5] | outcome [6] | outcome [7] | outcome [8] | Potency [9] | Potency [10]

[O-][n+]1cccc(CO)c1
inactive: outcome [1] | outcome [2] | outcome [3] | outcome [4] | outcome [5] | outcome [6] | outcome [7] | outcome [8] | Potency [9] | Potency [10]

Nc1c2c(nc3c1CCC3)CCCC2
inactive: outcome [1] | outcome [2] | outcome [3] | outcome [4] | outcome [5] | outcome [7] | outcome [8]

CCC(C)(CCCC(C)C)OC(C)=O (stereo unspecified)
inactive: outcome [1] | outcome [2] | outcome [3] | outcome [4] | outcome [5] | outcome [6] | outcome [7] | outcome [8] | Potency [9] | Potency [10]

O=Cc1cccc(Br)c1
inactive: outcome [1] | outcome [2] | outcome [3] | outcome [4] | outcome [5] | outcome [6] | outcome [7] | outcome [8] | Potency [9] | Potency [10]

C=CC(C)(CCC=C(C)C)OC(=O)CC (stereo unspecified)
inactive: outcome [1] | outcome [2] | outcome [3] | outcome [4] | outcome [5] | outcome [6] | outcome [7] | outcome [8] | Potency [9] | Potency [10]

O=C(O)c1cc(C(=O)O)cc(C(=O)O)c1
inactive: outcome [1] | outcome [2] | outcome [3] | outcome [4] | outcome [5] | outcome [6] | outcome [7] | outcome [8] | Potency [9] | Potency [10]

CCCCc1ccc2c(n1)[C@@H](c1ccc(OC)cc1C[C@H](C)C(=O)O)[C@H](C(=O)O)[C@H]2c1ccc2c(c1)OCO2
inactive: outcome [1] | outcome [2] | outcome [3] | outcome [4] | outcome [5] | outcome [6] | outcome [7] | outcome [8] | Potency [9] | Potency [10]

C[N+](C)(CCOc1ccccc1)Cc1cccs1
inactive: outcome [1] | outcome [2] | outcome [3] | outcome [4] | outcome [5] | outcome [6] | outcome [7] | outcome [8] | Potency [9] | Potency [10]

CCCCOC(=O)CCC(C)=O
inactive: outcome [1] | outcome [2] | outcome [3] | outcome [4] | outcome [5] | outcome [6] | outcome [7] | outcome [8] | Potency [9] | Potency [10]

C[C@@H]1CCC[C@H](C)N1
inactive: fluorescence, % of fluorescein [1] -0.0078% [at 18.6 µM] | fluorescence, % of fluorescent control [2] -0.0158% [at 18.6 µM] | activity change [3] 0.0087% [at 18.6 µM] | fluorescence, % of fluorescent control [4] -0.545% [at 18.6 µM] | fluorescence, % of Rose Bengal [5] 0.0262% [at 18.6 µM] | fluorescence, % of fluorescent control [6] -0.0314% [at 18.6 µM] | fluorescence, % of fluorescein control [7] -0.001% [at 18.6 µM] | fluorescence, % of fluorescent control [8] 0.0179% [at 18.6 µM] | Potency [9] | Potency [10]

CCCCCCCCN1CCCC1=O
inactive: outcome [1] | outcome [2] | outcome [3] | outcome [4] | outcome [5] | outcome [6] | outcome [7] | outcome [8] | Potency [9] | Potency [10]

CCOC(=O)COc1cc(-n2ncc(C(F)(F)F)c(C)c2=O)c(F)cc1Cl
inactive: outcome [1] | outcome [2] | outcome [3] | outcome [4] | outcome [5] | outcome [6] | outcome [7] | outcome [8] | Potency [9] | Potency [10]

COc1ccnc(CS(=O)c2nc3cc(OC(F)F)ccc3[nH]2)c1OC (stereo unspecified)
inactive: outcome [1] | outcome [2] | outcome [3] | outcome [4] | outcome [5] | outcome [6] | outcome [7] | outcome [8] | Potency [9] | Potency [10]

CCCCCCCCCCCCCCCCCCO
inactive: outcome [1] | outcome [2] | outcome [3] | outcome [4] | outcome [5] | outcome [6] | outcome [7] | outcome [8] | Potency [9] | Potency [10]

CCOC(=O)CCC(=O)OCC
inactive: outcome [1] | outcome [2] | outcome [3] | outcome [4] | outcome [5] | outcome [6] | outcome [7] | outcome [8] | Potency [9] | Potency [10]

CCN1C=CN(C)C1C (stereo unspecified)
inactive: outcome [1] | outcome [2] | outcome [3] | outcome [4] | outcome [5] | outcome [6] | outcome [7] | outcome [8] | Potency [9] | Potency [10]

CCCO[Si](OCCC)(OCCC)OCCC
inactive: outcome [1] | outcome [2] | outcome [3] | outcome [4] | outcome [5] | outcome [6] | outcome [7] | outcome [8] | Potency [9] | Potency [10]

CCOc1ccc2nc(S(N)(=O)=O)sc2c1
inactive: outcome [1] | outcome [2] | outcome [3] | outcome [4] | outcome [5] | outcome [6] | outcome [7] | outcome [8] | Potency [10]

Cc1cc(C)c(N=Nc2c(O)c(S(=O)(=O)O)cc3cc(S(=O)(=O)O)ccc23)cc1C
inactive: fluorescence, % of fluorescein [1] -0.0092% [at 9.17 µM] | fluorescence, % of fluorescent control [2] -0.0769% [at 9.17 µM] | activity change [3] 0.0216% [at 9.17 µM] | fluorescence, % of fluorescent control [4] 0.0378% [at 9.17 µM] | fluorescence, % of Rose Bengal [5] 0.0175% [at 9.17 µM] | fluorescence, % of fluorescent control [6] -0.11% [at 9.17 µM] | fluorescence, % of fluorescein control [7] -0.0747% [at 9.17 µM] | fluorescence, % of fluorescent control [8] -0.0207% [at 9.17 µM] | activation [9] -1.47% [at 6.9 µM] | activity change, negative = inhibition [10] 0.597% [at 7.04 µM]

CC(=O)N[C@H]1[C@H]([C@H](O)[C@H](O)CO)OC(C(=O)O)=C[C@@H]1N=C(N)N
inactive: outcome [1] | outcome [2] | outcome [3] | outcome [4] | outcome [5] | outcome [6] | outcome [7] | outcome [8] | Potency [9] | Potency [10]
